Source: PubChem BioAssay
Shown is part of a subset that was picked to be rich in hits.
Tg IFNy HTS: T. gondii growth inhibition under IFN-gamma | Toxoplasma gondii growth in IFN-gamma-treated host cells; stronger effect = lower value | activity change, negative = inhibition, % (concentration not given with the values) | actives 3.8% (n = 69,000); in the data active means activity change below about -70%, passing the limit was not always enough;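 further: host cells are HeLa cells infected with Toxoplasma gondii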
A number is an active result; – = inactive; ! = a repeat was not active.

SMILES | Tg IFNy HTS
CCOc1ccccc1CNC(=O)C1=C(C)C(=O)OC12CCN(S(=O)(=O)c1cccs1)CC2 | –
Cc1ccc(-c2nnc(-c3nc(NCCCN4CCc5ccccc5C4)c4ccccc4n3)o2)cc1 | -118
Cc1c(C2CCN(CCc3ccccc3)CC2)noc1-c1ccc(Cl)cc1 | -76.4!
N#Cc1cc(Br)c(OCc2c(F)cccc2Cl)c(Br)c1 | -78
Cc1ccc2c(c1C)-n1cccc1C1(CCN(S(=O)(=O)c3cnc[nH]3)CC1)N2 | –
Cc1cc(C(=O)N2CC(=O)N(C3CCCCC3)CC(OCc3ccccc3)C2)nc(C)n1 (stereo not given) | –
CC1(C(=O)NCc2ccc(F)cc2F)CCN(C(=O)c2ccco2)CC1 | –
FC(F)(F)c1cccc(OCc2ccc(-c3ncns3)cc2)c1 | –
COc1cccc(-c2nc3c(s2)CN(S(=O)(=O)c2ccc(Cl)cc2)CC3)c1 | –
CCOC(=O)c1c(CSC2CCCCC2)oc2ccc(O)cc12 | -104
OC[C@H]1O[C@@H](n2cnc3c(NC4CCCC4)nc(Cl)nc32)[C@H](O)[C@@H]1O | –
COCCC1COC2(CCN(C(=O)c3nn(C)c4ccccc34)C2)C1 (stereo not given) | –
COc1ccc(-c2nc3c(s2)CN(S(=O)(=O)c2cccc(Cl)c2)CC3)cc1 | –
COc1ccc(CN2C[C@@H]3CC[C@@](O)(c4ncccc4C)[C@@H]3C2)cc1 | –
CCn1c(CN2C[C@@H]3CC[C@@](O)(c4cnc(OC)nc4OC)[C@@H]3C2)nc2ccccc21 | -85
CC(C)c1ccc(S(=O)(=O)N2CCc3nc(-c4ccccc4)sc3C2)cc1 | -98.1
COc1ccccc1NC(=O)CN1CCC2(CC1)N=C(c1ccc(F)cc1)C(=O)N2 | –
Cn1ccnc1CN1CCc2ncnc(-c3ccccc3)c2CC1 | –
CCc1cccc(NC(=O)CN2C(=O)CCc3cc(S(=O)(=O)N4CCC(C)CC4)ccc32)c1 | -127
CNC(=O)Cn1cc(-c2cccc3ccnn23)cn1 | –
Cc1oc(-c2ccc(C(=O)NCCc3cnc[nH]3)cc2)nc1CN1CCN(c2ccccc2)CC1 | -110
Cc1nc(-c2ccc(F)cc2)sc1CCNC(=O)c1ccc2c(c1)OCO2 | –
COc1cccc(-c2nn(-c3ccccc3)cc2CN2CCC(CN3CCOCC3)CC2)c1 | –
Cc1ccc(S(=O)(=O)N2CSC[C@@H]2C(=O)NCCc2csc(-c3ccccc3)n2)cc1 | –
CCCOCC1CCN(C(=O)c2cccc(CC3CCNCC3)c2)C1 (stereo not given) | –
SMILES | Tg IFNy HTS
CCOc1ccc(Nc2nc(-c3ccc(OC)cc3)nc3ccccc23)cc1 | –
COCC(=O)N1CCc2onc(Cn3ccnc3)c2C1 | –
c1ccc2c(OCCOc3cccc4ccccc34)cccc2c1 | –
CCOC(=O)C(=O)Nc1ccc(-c2nc(-c3ccccc3)co2)cc1 | –
COc1ccc(-c2nc3c(s2)CN(S(=O)(=O)c2cccc(F)c2)CC3)cc1OC | –
O=C(Cc1ccc2c(c1)OCO2)N1CCC(c2nc(-c3ccsc3)cc(=O)[nH]2)CC1 | -80
C[C@@H]1CN([C@@H](C)CO)C(=O)c2cc(NC(=O)Nc3ccc4c(c3)OCO4)ccc2O[C@@H](C)CCCCO[C@@H]1CN(C)S(=O)(=O)c1ccccc1 | –
O=C(c1nc(Nc2ccc(F)cc2)c2ccccc2n1)N1CCOCC1 | –
Cc1cnc(NC(C)CCn2cccn2)nc1N(C)C (stereo not given) | –
O=C(NCc1cnn2ccccc12)C1CCOC1 (stereo not given) | –
Oc1[nH]c2ccccc2c1N=Nc1ccccc1 | –
COCCN1C(=O)CCc2cc(NC(=O)c3ccc(C)cc3)ccc21 | –
COC(=O)Nc1ccc(S(=O)(=O)N2CCCCC2)cc1 | –
COc1ccccc1NC(=O)N1C[C@@H](O)COC[C@H]2O[C@H](CC(=O)N3CCC(Cc4ccccc4)CC3)CC[C@@H]21 | –
COCC(=O)NCC1Cn2nnc(-c3cnn(C)c3)c2CO1 (stereo not given) | –
O=C(Nc1ncc(Cc2cccc3ccccc23)s1)c1ccc(Cl)cc1 | -100.5
O=C(O)CN1CCC(F)(F)C2(CCN(c3ccccc3)C2)C1 (stereo not given) | –
O=C(CCc1c[nH]c2ccccc12)NCc1ccccc1-n1cncn1 | –
CO[C@@H]1CO[C@@]2(CCCN(C(=O)CC3=CCCCC3)C2)C1 | –
c1cnc(NC2CCN(c3ncnc4c3CCNC4)CC2)nc1 | –
CC(C)c1nccn1-c1ccc(Oc2ccccc2)nc1 | –
CCOC(=O)N1CCC2(CC1)OC(=O)C(C)=C2C(=O)NCCc1ccc(Cl)cc1 | –
COc1ccc(-c2nn(CCC#N)c(=O)[nH]2)cc1 | –
Cc1oc(-c2cccc(Cl)c2)nc1Cn1nnc(-c2nc(-c3ccc(F)cc3)no2)c1C | –
CN1CC2(CCN(C(=O)c3cnc4c(c3)nnn4C)C2)OC1=O (stereo not given) | –
CCN(Cc1cccc(C(=O)Nc2c(C)cccc2C)c1)[C@H]1COC[C@@H]1O | –
